# Only some compounds are listed: those with a hit (about 3.7% of all), similar ones and a draw of the others.
# FMDV antiviral – High Throughput Screening for Foot and Mouth Disease Virus Antivirals | FMDV antiviral cell-based qHTS | Potency, µM (highest dose often 57.9 µM), for the others: top-dose activity change, negative = inhibition, most hits filed as inhibitors | 410,000 tested, 1.2% active; calls by dose curve; tested in HEK293T cells; note: read-out not given here; nearly all actives have a fitted effect of over 45% in size
# Tb PYK inh – qHTS of Trypanosoma Brucei Inhibitors; pyruvate kinase (Trypanosoma brucei), Q57TT1; 410,000 tested, 0.12% active; TbPYK enzyme, Kinase-Glo Plus ATP luminescence, 45 min; AID 624173, 2012; Potency, µM (doses to about 76.8 µM), inactives show at the top dose activity, negative = inhibition, hits mostly inhibitors; note: nearly all actives have a fitted effect of over 50% in size
#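 Screened from lowest to highest concentration, compounds were pinned into TbPYK/substrate mixtures, and ADP (130 uM final) was added. Plates sat at room temperature for 45 min prior to Kinase-Glo Plus detection by luminescence.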
# Sm TGR block – qHTS Assay for the Inhibitors of Schistosoma Mansoni Peroxiredoxins; 360,000 tested, 3% active; Potency, µM (doses to about 114 µM), inactives show at the highest dose activity change, negative = inhibition, hits mostly inhibitors; Schistosoma mansoni thioredoxin glutathione reductase (TGR), Q962Y6; purified TGR, DTNB reduction, TNB absorbance 405 nm; note: nearly all actives have a fitted effect of over 60% in size
#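 TGR 20 nM + NADPH 100 uM (dispensed conc.), cpd preinc 15 min RT; start with NADPH (500 uM addition) then DTNB (15 mM addition). Kinetic TNB absorbance, 405 nm filter. Four-parameter Hill fit across titration.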
# RE007 growth inh – qHTS Assay for Inhibitors of the HIV-1 protein Vpr. Potency, µM (top dose mostly 92.2 µM), without a hit: at the top dose activity change, negative = less growth, usual class: inhibitors. 360,000 tested, 0.21% active. S. pombe RE007 Vpr strain, BacTiter-Glo ATP luminescence, 24 h; active = well fitted falling curve with a large enough effect; inconclusive = small, poorly fitted or top-dose-only effect; inactive = no such curve, though single readings can be large or run the other way; note: nearly all actives have a fitted effect of over 50% in size
#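 Fission yeast strain RE007, carrying one chromosomally integrated HIV-1 vpr copy, was seeded at OD 0.01 in PMG+AL medium with 23 nL pinned compound. After 24 h at 30 °C and 99% humidity, viability was read by BacTiter-Glo luminescence.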
# * hit, by the source's call; ? = inconclusive; . = no result shown; [ ] = dose if it differs, or a comment. Unless noted, calls come from the whole dose curve; as a rule, active = well fitted curve in the direction sought with a large enough effect; inconclusive = small, poorly fitted or top-dose-only effect, or another doubt; inactive = no such curve, though single readings can be large; an effect the other way counts as inactive or inconclusive. % is set by controls: 0 for no effect and ±100 for the full control effect; potency is the fitted concentration of half-maximal effect.
SMILES,FMDV antiviral,Tb PYK inh,Sm TGR block,RE007 growth inh
CCOC(=O)c1c(C)[nH]c(C(=O)OCC(=O)Nc2sccc2C(N)=O)c1C,15.8µM*,2.3%,-4.5%,4.8%
Cc1ccc(S(=O)(=O)c2nc(C)oc2NCc2ccccc2)cc1,.,.,2µM*,.
O=C(NCc1ccco1)C(Cc1ccccc1)N1C(=O)C2C3C=CC(C3)C2C1=O (centres undefined),-4.3%,-13.5%,22.4µM*,-10.5%
CC(=O)N1CCc2cc(Br)cc(S(=O)(=O)N3CCN(c4cccc(C)c4)C(C)C3)c21 (centres undefined),-16.5%,-0.1%,0.5%,.
C#CCNC(=O)C1=C[C@H](C2CCCCC2)[C@@H](CCCO)[C@H](OCC)O1,-13.7%,-1.2%,17.8µM*,11.6%
O=C(NC1(C(F)(F)F)Oc2ccc(Cl)cc2O1)N1CCC2(CC1)OCCO2 (centres undefined),-15.4%,0.2%,44.7µM*,17.4%
S=C1SCN(Cc2cccs2)CN1Cc1cccs1,1.9%,-0.3%,.,-16.5%
COc1ccccc1OCc1ccc(C(=O)NC(C)(C)C)o1,?,1.1%,?,-8.0%
C=CCNC(=O)/C(=C/c1ccco1)NC(=O)c1ccc(Br)o1,14.1%,-10.0%,20µM*,3.0%
CCC1CCCCN1CCCNC(=O)c1ccc2c(c1)N(Cc1ccc(Cl)cc1)C(=O)c1ccccc1S2(=O)=O (centres undefined),-14.0%,2.8%,4.5%,.
Cc1ccc(CNC(=O)c2c(Nc3ccccc3C)sc(C(=O)c3ccc(F)cc3)c2N)cc1,-13.3%,-8.4%,-18.9%,.
CCOCCCNCc1ccc(OC)cc1,13.5%,-6.1%,-9.3%,-3.2%
O=C(CN1C(=O)COc2ccc(S(=O)(=O)NC3CCCC3)cc21)NCc1ccc(Cl)cc1,13.2%,-0.6%,6.5%,.
Cc1nnc(N2CCCC(C(=O)Nc3cccc(C(F)(F)F)c3)C2)c2nn(-c3ccccc3)c(C)c12 (centres undefined),-22.7%,1.6%,15.4%,.
c1ccc(-c2nc(-c3ccccn3)no2)cc1,12.6µM*,?,-1.5%,?
O=C(c1ccccc1)N1CCN(c2n[nH]c(=O)[nH]c2=O)CC1,-9.7%,1.7%,-5.6%,2.7%
CC(=O)O[C@H]1CCC2C3CCC4=CC(=O)CCC4=C3C=C[C@@]21C (some centres undefined),-15.3%,-12.4%,5.01µM*,-17.6%
Clc1ccc(-c2nc3nc4ccccc4nc3n2Cc2ccco2)cc1,32.1%,5.1%,20µM*,25.9%
COc1ccc(C2C=C(c3ccccc3)Nc3ncnn32)cc1 (centres undefined),3.8%,-13.3%,31.6µM*,-2.5%
COc1cccc(CN2C(=O)NC(C)(C3CCN(Cc4cc(Cl)ccc4O)CC3)C2=O)c1OC (centres undefined),-23.5%,.,.,.
Cc1ccc(S(=O)(=O)N(C)c2ccc(OCC(=O)NCc3ccco3)cc2)cc1,-10.3%,.,1.5%,-10.5%[3.69 µM]
Cc1cc(N)ccc1N1CCCC1,-5.9%,5.6%,5.01µM*,-9.8%
C=CCNC(=S)N/N=C/c1ccc(-c2cc(Cl)ccc2Cl)o1,0.0%,-5.1%,-4.4%,-5.0%
Cc1ccc(-c2noc(C3CCCN(C(=O)c4ccccc4)C3)n2)o1 (centres undefined),27.7%,-4.4%,56.2µM*,-2.6%
Cc1nc(NC(C)c2ccccc2)c2oc3ccccc3c2n1 (centres undefined),12.6µM*,1.8%,1.1%,-12.5%
SMILES,FMDV antiviral,Tb PYK inh,Sm TGR block,RE007 growth inh
COc1ccc(C(=O)Nn2c(SCC(=O)N3CCC(C)CC3)nc3ccccc3c2=O)cc1,11.2µM*,-12.8%,16.7%,0.5%
CC(=S)c1c(C)cc2cc(C)ccn12,-3.8%,-0.3%,17.8µM*,3.2%
Cc1c(C(=O)N2CCN(C)CC2)sc2ncnc(NCC3(c4ccccc4)CCOCC3)c12,-10.2%,.,.,.
OCCCc1nc2n(n1)C(c1ccccc1)C=C(c1ccc(F)cc1)N2 (centres undefined),-19.7%,-16.5%,20µM*,-13.0%
O=C(NC1CC(=O)N(c2cccc(F)c2)C1)C(c1ccccc1)c1ccccc1 (centres undefined),-13.6%,21.5%,3.5%,.
Cc1nc2ccc(NC(=S)N3CCCC3)cc2nc1C,-3.8%,-6.2%,-1.5%,-2.9%
O=C(c1ccc(O)c(Br)c1)c1cc(Br)ccc1O,-0.2%,-9.6%,.,63.1µM*
CC(C)(CO)N1CCN(C(=S)Nc2ccccc2)CC1,22.4µM*,-8.6%,1.8%,.
O=C(O)c1cc(-c2ccco2)nc2cc3ccccc3cc12,34.4%,-23.6%,2.24µM*,2.3%

# Source: PubChem BioAssay
